Test results published in PubChem BioAssay (Tox21).
Unmarked numbers belong to inactive results. Inconclusive results are not listed. Where a call stands in place of a potency, no number is given. Calls of active or inactive are those of the source. Unless noted, calls come from the whole dose curve; as a rule, active = well fitted curve in the direction sought with a large enough effect in the repeat runs; inconclusive = weak or mixed curves; inactive = no such curve, though single readings can be large; an effect the other way counts as inactive or inconclusive.

Experiments:
[1] = qHTS assay to identify small molecule agonists of H2AX (AID 1224845; active = well fitted activation curve with a large enough effect in the signal ratio in the repeat runs, not every such curve was filed as active; the % refers to the signal ratio; note: potency is the fitted concentration of half-maximal effect)
Method in brief: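 Wild-type CHO-K1 cells, plated overnight, exposed 3hr at 37C to 15 concentrations (0.76% DMSO final). Lysed, then HTRF anti-pH2AX (S139) cryptate and anti-H2AX-d2 antibodies, 24 hr room temperature; 665/620 nm emission read.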

[2] = qHTS assay to identify small molecule agonists of the hypoxia (HIF-1) signaling pathway (AID 1224846; active = well fitted activation curve with a large enough effect in the signal ratio in the repeat runs, not every such curve was filed as active; the % refers to the signal ratio)
Method in brief: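 ME-180 HRE-bla reporter cells; compounds in DMSO, 17 h at 37C; read-out beta-lactamase via CCF4-AM FRET.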

[3] = qHTS assay to identify small molecule agonists of H2AX - cell viability counter screen (AID 1224847; calls by dose curve; note: top concentration of the series differs between compounds; nearly all actives have a fitted effect of over 30% in size)
Method in brief: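 For this counter screen, overnight-attached CHO-K1 cells received test compounds (15 concentrations, 0.76% DMSO final); 3 hr later at 37C, CellTiter-Glo reagent was added and luminescence recorded after 30 min at room temperature.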

[4] = qHTS RealTime-Glo MT Cell Viability Assay in HepG2 cells - 24 hour (AID 1224867); note: nearly all actives have a fitted effect of over 50% in size
Method in brief: (§1)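 HepG2 cells (600/well) were dispensed with RealTime-Glo reagents, incubated 5 h at 37 °C, then treated with compounds in DMSO for up to 40 h. Nonlytic NanoLuc luminescence reflecting viable cells was read at each stated time point.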

[5] = qHTS RealTime-Glo MT Cell Viability Assay in HEK293 cells - 32 hour (AID 1224868); note: nearly all actives have a fitted effect of over 50% in size; note: potency is the fitted concentration of half-maximal effect
Method in brief: (§2)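 HEK293 cells seeded with NanoLuc/prosubstrate reagent, rested 5 h at 37 C, then dosed and kept at 37 C up to 40 h. Nonlytic real-time luminescence from viable cells read at 0, 8, 16, 24, 32 and 40 h.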

[6] = A CellTox Green Cytotoxicity Assay to monitor cytotoxicity in HEK293 cells - 0 hour (AID 1224869); note: nearly all actives have a fitted effect of over 50% in size
Method in brief: (§3)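 Real-time, in one plate: 600 HEK293 cells/well with dead-cell DNA dye, pinned compound after 5 h, 37 C incubation over 40 h; viable cells give no appreciable fluorescence.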

[7] = qHTS RealTime-Glo MT Cell Viability Assay in HepG2 cells - 40 hour (AID 1224870); note: nearly all actives have a fitted effect of over 50% in size
Method in brief: (§4)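 HepG2 cells (600/well) mixed with RealTime-Glo MT reagent, settled 5 h at 37 C/5% CO2 before compound addition. Nonlytic NanoLuc luminescence from viable-cell prosubstrate reduction read repeatedly during 40 h treatment at 37 C.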

[8] = A CellTox Green Cytotoxicity Assay to monitor cytotoxicity in HEK293 cells - 40 hour (AID 1224871); note: nearly all actives have a fitted effect of over 45% in size
Method in brief: as §3

[9] = qHTS RealTime-Glo MT Cell Viability Assay in HEK293 cells - 16 hour (AID 1224872)
Method in brief: as §2

[10] = qHTS RealTime-Glo MT Cell Viability Assay in HepG2 cells - 8 hour (AID 1224873); note: nearly all actives have a fitted effect of over 55% in size
Method in brief: as §4

[11] = qHTS RealTime-Glo MT Cell Viability Assay in HEK293 cells - 40 hour (AID 1224874); details: RealTime-Glo luminescence; max response: hits give low values; note: nearly all actives have a fitted effect of over 50% in size; note: potency is the fitted concentration of half-maximal effect
Method in brief: (§5)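 Kinetic, non-lysing viability readout. Seed HEK293 (600/well) with reagent, incubate 5 h at 37 C/5% CO2, pin 23 nL compound in DMSO, incubate at 37 C, read luminescence at 0, 8, 16, 24, 32, 40 h.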

[12] = A CellTox Green Cytotoxicity Assay to monitor cytotoxicity in HEK293 cells - 24 hour (AID 1224875); note: nearly all actives have a fitted effect of over 45% in size
Method in brief: as §3

[13] = A CellTox Green Cytotoxicity Assay to monitor cytotoxicity in HepG2 cells - 16 hour (AID 1224876); note: nearly all actives have a fitted effect of over 45% in size
Method in brief: (§6)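 Cytotoxicity was tracked as dead-cell DNA fluorescence in HepG2 cells treated with test compounds at 37 C; each time-point value comes from one kinetic series spanning 0, 8, 16, 24, 32 and 40 h.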

[14] = qHTS RealTime-Glo MT Cell Viability Assay in HepG2 cells - 32 hour (AID 1224877); note: nearly all actives have a fitted effect of over 55% in size
Method in brief: as §1

[15] = A CellTox Green Cytotoxicity Assay to monitor cytotoxicity in HepG2 cells - 24 hour (AID 1224878); note: nearly all actives have a fitted effect of over 45% in size
Method in brief: as §6

[16] = A CellTox Green Cytotoxicity Assay to monitor cytotoxicity in HepG2 cells - 40 hour (AID 1224879); note: nearly all actives have a fitted effect of over 40% in size
Method in brief: as §6

[17] = qHTS RealTime-Glo MT Cell Viability Assay in HEK293 cells - 0 hour (AID 1224880)
Method in brief: as §5

[18] = A CellTox Green Cytotoxicity Assay to monitor cytotoxicity in HEK293 cells - 32 hour (AID 1224881); note: nearly all actives have a fitted effect of over 40% in size
Method in brief: as §3

[19] = qHTS assay to identify small molecule agonists of the estrogen related receptor (ERR) signaling pathway from Tox21 library (AID 1224849; calls by dose curve; note: nearly all actives have a fitted effect of over 15% in size); details: ERR reporter cell line, ONE-Glo luciferase, 18 h
Method in brief: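 Luciferase activity in ERR pathway reporter cells served as the agonist readout; exposure lasted 18 h at 37 C, with ONE-Glo detection after 30 min at room temperature.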

[20] = qHTS assay to identify small molecule antagonists of the estrogen related receptor (ERR) signaling pathway from Tox21 library (AID 1224848); note: nearly all actives have a fitted effect of over 50% in size; note: potency is the fitted concentration of half-maximal effect
Method in brief: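 Compounds dissolved in DMSO are pin-transferred onto ERR reporter cells (2,000 per well) that have settled for 6 h at 37 C. Plates then incubate 18 h at 37 C before ONE-Glo luciferase reagent and a luminescence read 30 min later.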

CC(Oc1cc(Cl)c(Cl)cc1Cl)C(=O)O (centres undefined)
Potency [1]: inactive | outcome [2]: inactive | Potency [3]: inactive | Potency [4]: inactive | Potency [5]: inactive | Potency [6]: inactive | Potency [7]: inactive | Potency [8]: inactive | Potency [9]: inactive | Potency [10]: inactive | max response [11]: 3.67% | Potency [12]: inactive | Potency [13]: inactive | Potency [14]: inactive | Potency [15]: inactive | Potency [16]: inactive | outcome [17]: inactive | Potency [18]: inactive

O=C(O)c1cc(Cl)ccc1Cl
Potency [1]: inactive | outcome [2]: inactive | Potency [3]: inactive | Potency [4]: inactive | Potency [5]: inactive | Potency [6]: inactive | Potency [7]: inactive | Potency [8]: inactive | Potency [9]: inactive | Potency [10]: inactive | max response [11]: 8.52% | Potency [12]: inactive | Potency [13]: inactive | Potency [14]: inactive | Potency [15]: inactive | Potency [16]: inactive | outcome [17]: inactive | Potency [18]: inactive

Cc1nc2ccccc2c(=O)n1-c1ccccc1Cl
Potency [1]: 27.8 µM (active) | outcome [2]: inactive | Potency [3]: inactive | activity change, positive = activation ([19]; at 92.4 µM (top of the series)): -29.9% | Potency [4]: inactive | Potency [5]: 21.4 µM (active) | Potency [6]: inactive | Potency [7]: inactive | Potency [8]: inactive | Potency [11]: 21.4 µM (active) | Potency [12]: inactive | Potency [13]: inactive | Potency [15]: inactive | Potency [16]: inactive | outcome [17]: inactive | Potency [18]: inactive

COc1cc(CC#N)cc(OC)c1OC
Potency [1]: inactive | outcome [2]: inactive | Potency [3]: inactive | Potency [4]: inactive | Potency [5]: inactive | Potency [6]: inactive | Potency [7]: inactive | Potency [8]: inactive | Potency [9]: inactive | Potency [10]: inactive | max response [11]: 0.767% | Potency [12]: inactive | Potency [13]: inactive | Potency [14]: inactive | Potency [15]: inactive | Potency [16]: inactive | outcome [17]: inactive | Potency [18]: inactive

O=S(=O)(c1ccccc1)c1ccccc1
Potency [1]: inactive | outcome [2]: inactive | Potency [3]: inactive | Potency [20]: inactive | Potency [4]: inactive | Potency [6]: inactive | Potency [7]: inactive | Potency [8]: inactive | Potency [9]: inactive | max response [11]: 1.49% | Potency [12]: inactive | Potency [13]: inactive | Potency [14]: inactive | Potency [15]: inactive | Potency [16]: inactive | outcome [17]: inactive | Potency [18]: inactive

C=CCOC(=O)C(C)(C)OC(=O)c1cc(-n2c(=O)cc(C(F)(F)F)n(C)c2=O)ccc1Cl
Potency [1]: inactive | outcome [2]: inactive | Potency [3]: inactive | Potency [20]: 26.8 µM (active) | activity change, positive = activation ([19]; at 92.4 µM (top of the series)): -42.4% | Potency [4]: inactive | Potency [6]: inactive | Potency [7]: inactive | Potency [8]: inactive | Potency [10]: inactive | Potency [11]: 21.5 µM (active) | Potency [12]: inactive | Potency [13]: inactive | Potency [15]: inactive | Potency [16]: inactive | Potency [18]: inactive

CC(C)(C)NCC(O)c1cc(Cl)c(N)c(C(F)(F)F)c1 (centres undefined)
Potency [1]: inactive | outcome [2]: inactive | Potency [3]: inactive | Potency [20]: inactive | activity change, positive = activation ([19]; at 42.5 µM (top of the series)): -0.267% | Potency [4]: inactive | Potency [6]: inactive | Potency [7]: inactive | Potency [8]: inactive | Potency [9]: inactive | Potency [12]: inactive | Potency [13]: inactive | Potency [15]: inactive | Potency [16]: inactive | outcome [17]: inactive | Potency [18]: inactive
